Several values for one entry are separate records, joined by “and”; a condition that tells them apart may be missing. Equal entries are not always repeated. Records with an inconclusive call do not appear. Activity calls are given as the source filed them. Unless noted, calls come from the whole dose curve; as a rule, active = well fitted curve in either direction with a large enough effect (not every such curve was filed as active); inconclusive = small, poorly fitted or top-dose-only effect, or another doubt; inactive = flat fitted curve, though single readings scatter.
Key:
[1] = AP1 Signaling Pathway (AID 357); conditions: ME-180 AP-1-bla reporter, EGF-induced, beta-lactamase ratio, 5 h;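 note: ME-180 reporter cells stimulated with EGF at its EC50 level; % is set by controls: 0 for no effect and ±100 for the full control effect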
Method in brief: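 First, ME-180 AP-1-bla cells were cultured overnight at 37 °C in low-serum Opti-MEM. Next, titrated compounds with EC50 EGF were incubated 5 hours. Finally, CCF4 was added for 2.5 hours and the 460/530 nm ratio recorded.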

[2] = NFAT Signaling Pathway (AID 444); conditions: Jurkat NFAT-bla M1, carbachol, beta-lactamase ratio, 5 h;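 note: carbachol stimulus at about its EC50 of 1 µM final; % is set by controls: 0 for no effect and ±100 for the full control effect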
Method in brief: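 Jurkat cells with NFAT-driven β-lactamase reporter and co-expressed M1 receptor, stimulated with carbachol (final 1 uM, ~EC50), compound titration, 5 h at 37 °C. CCF4 loaded 1 h at RT; 460/530 nm ratio gave %activity and AC50.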

[3] = Stat Signaling Pathway (AID 446); conditions: ME-180 (cervical carcinoma) SIE beta-lactamase reporter, IL-6 stimulated, 5 h;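 note: ME-180 cervical cancer cells given 40 pM IL-6 alongside compound; SIE-controlled beta-lactamase reporter measured as 460/530 nm FRET emission ratio; % is set by controls: 0 for no effect and ±100 for the full control effect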
Method in brief: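 Emission at 460 and 530 nm (excitation 405 nm) reports SIE-controlled beta-lactamase in ME-180 cells. Cells received compound with 40 pM IL-6 for 5 hrs at 37 C; data scaled between 300 pM IL-6 and 125 nM JAK-inhibitor controls.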

[4] = target: Mitogen-activated protein kinase 10 (Mus musculus) (UniProt Q61831); assay: JNK3 AlphaScreen Assay (AID 530); conditions: JNK3 lysate, c-Jun phosphorylation; series mostly up to 57.1 µM;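 note: kinase came from lysate of stimulated human HepG2 cells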; note: potency is the fitted concentration of half-maximal effect;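 for activity change, negative = inhibition: signal reports phosphorylation of biotinylated GST-cJun 1-79 at Ser73 with 10 µM ATP; % is set by controls: 0 for no effect and ±100 for the full control effect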
Method in brief: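 Activity was read by AlphaScreen after JNK3-containing HepG2 lysate (cytokine pre-activated) phosphorylated biotinylated GST-cJun with 10 uM ATP at room temperature. Phospho-Ser73 cJun antibody with Protein-A acceptor beads provided detection.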

[5] = target: Cytochrome P450 1A2 (Homo sapiens) (UniProt P05177); assay: p450-cyp1a2 (AID 410; calls by dose curve; note: potency is the fitted concentration of half-maximal effect;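 for activity change, negative = inhibition: -100% = full effect of reference inhibitor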); conditions: recombinant CYP1A2, luciferin-ME demethylation, luminescence; series mostly up to 25.6 µM
Method in brief: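 Luminescent demethylation readout: Luciferin-ME (100uM, equal to Km) turned over by 20nM CYP1A2 for 60 min at room temperature after NADPH regeneration addition, following 10 min compound preincubation. Normalization used 57 uM furafylline as full inhibition.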

[6] = target: Glucocorticoid receptor (Homo sapiens) (UniProt P04150); assay: GR-GFP Redistribution (AID 450;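 active = compounds whose dose series gives a full or clear partial fitted curve of increased nuclear translocation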; note: potency is the fitted concentration of half-maximal effect); conditions: U2OS GR-GFP nuclear translocation, laser cytometry, 2 h
[7] = target: Glucocorticoid receptor (Homo sapiens) (UniProt P04150); assay: GR-EFC Redistribution (AID 451; calls by dose curve; note: potency is the fitted concentration of half-maximal effect); conditions: CHO-K1 GR-EFC translocation, beta-gal luminescence, 2 h
Method in brief: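 CHO-K1 cells expressing nuclear EA and GR-ED fragments of b-gal; compounds titrated up to 46 uM final, 2 h at 37 C. GR nuclear translocation read as complemented b-gal luminescence after 1 h RT detection.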

Chain of Glucocorticoid receptor (Homo sapiens) (P04150 whole entry, looked up, the tested form may be a part): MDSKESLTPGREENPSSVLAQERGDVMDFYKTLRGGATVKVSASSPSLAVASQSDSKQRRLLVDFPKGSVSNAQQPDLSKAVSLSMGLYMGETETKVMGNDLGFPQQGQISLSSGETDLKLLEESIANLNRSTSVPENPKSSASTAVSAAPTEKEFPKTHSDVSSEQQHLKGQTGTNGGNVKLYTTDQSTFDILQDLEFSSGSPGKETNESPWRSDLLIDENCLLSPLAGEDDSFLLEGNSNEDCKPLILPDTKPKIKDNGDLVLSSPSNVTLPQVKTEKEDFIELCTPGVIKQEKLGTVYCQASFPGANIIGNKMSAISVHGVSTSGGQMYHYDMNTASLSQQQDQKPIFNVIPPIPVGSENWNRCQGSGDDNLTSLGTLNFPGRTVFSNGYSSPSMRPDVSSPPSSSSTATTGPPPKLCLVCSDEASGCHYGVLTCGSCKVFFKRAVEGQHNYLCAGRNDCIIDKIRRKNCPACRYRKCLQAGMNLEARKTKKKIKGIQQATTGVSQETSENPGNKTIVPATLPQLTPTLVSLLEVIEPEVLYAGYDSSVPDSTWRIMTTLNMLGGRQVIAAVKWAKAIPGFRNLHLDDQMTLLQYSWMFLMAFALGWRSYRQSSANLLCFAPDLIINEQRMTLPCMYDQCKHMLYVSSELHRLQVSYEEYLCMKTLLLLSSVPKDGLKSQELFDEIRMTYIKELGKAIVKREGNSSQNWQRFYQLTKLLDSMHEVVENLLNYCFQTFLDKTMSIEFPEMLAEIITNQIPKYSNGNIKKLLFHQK
Chain of Cytochrome P450 1A2 (Homo sapiens) (P05177 whole entry, looked up): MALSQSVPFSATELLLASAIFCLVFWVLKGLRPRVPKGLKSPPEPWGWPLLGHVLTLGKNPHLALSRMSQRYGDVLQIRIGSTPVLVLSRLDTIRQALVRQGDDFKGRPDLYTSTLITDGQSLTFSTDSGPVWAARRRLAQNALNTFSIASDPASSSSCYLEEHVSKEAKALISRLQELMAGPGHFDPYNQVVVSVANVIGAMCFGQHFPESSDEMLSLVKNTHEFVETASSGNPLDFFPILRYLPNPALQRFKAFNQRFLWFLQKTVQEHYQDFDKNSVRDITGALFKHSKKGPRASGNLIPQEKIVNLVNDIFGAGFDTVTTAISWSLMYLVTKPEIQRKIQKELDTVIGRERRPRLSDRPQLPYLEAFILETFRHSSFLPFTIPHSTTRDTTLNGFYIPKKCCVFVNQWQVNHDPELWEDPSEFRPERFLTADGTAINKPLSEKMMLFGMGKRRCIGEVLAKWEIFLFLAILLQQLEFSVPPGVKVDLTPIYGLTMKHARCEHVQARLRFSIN

CCN(CC)CCOC(=O)C1(C2CCCCC2)CCCCC1
active: activity change, negative = inhibition ([2]; at 17.2 µM (top of the series)) -68.8% | activity change, negative = inhibition ([2]; at 38 µM (top of the series)) -63.7%
inactive: activity change, negative = inhibition ([1]; at 17.2 µM (top of the series)) 21% | activity change, negative = inhibition ([1]; at 38 µM (top of the series)) 20.8% | activity, negative = inhibition ([3]; at 17.2 µM (top of the series)) 0.488% and 9.07% | activity, negative = inhibition ([3]; at 38 µM (top of the series)) -26% | Potency [4]

CC1(C)OC(=O)NC1=O
inactive: activity change, negative = inhibition ([1]; at 17.2 µM (top of the series)) 5.67% | Potency [5] | activity change, negative = inhibition ([2]; at 17.2 µM (top of the series)) -1.86% | activity, negative = inhibition ([3]; at 17.2 µM (top of the series)) 1.25% | Potency [6] > 20.6 µM | Potency [7] > 20.6 µM | Potency [4]

CNCCCC1c2ccccc2C=Cc2ccccc21
active: activity change, negative = inhibition ([2]; at 17.2 µM (top of the series)) -94%
inactive: activity change, negative = inhibition ([1]; at 17.2 µM (top of the series)) -3.44% and 2.28% | Potency [5] | activity, negative = inhibition ([3]; at 17.2 µM (top of the series)) -10.4% and -15.8% | activity, negative = inhibition ([3]; at 38 µM (top of the series)) -9.63% | Potency [6] > 46 µM and > 20.6 µM | Potency [7] > 46 µM and > 20.6 µM | Potency [4]

C#CCN(C)Cc1ccccc1
inactive: activity change, negative = inhibition ([1]; at 17.2 µM (top of the series)) -4.72% and 6.12% | activity change, negative = inhibition ([1]; at 38 µM (top of the series)) 1.9% | Potency [5] | activity change, negative = inhibition ([2]; at 17.2 µM (top of the series)) 4.68% and -0.725% | activity change, negative = inhibition ([2]; at 38 µM (top of the series)) 4.11% | activity, negative = inhibition ([3]; at 17.2 µM (top of the series)) 8.61% and -2.46% | Potency [6] > 46 µM and > 20.6 µM | Potency [7] > 46 µM and > 20.6 µM | Potency [4]

CC(C)NC[C@H](O)c1ccc(O)c(O)c1
inactive: activity change, negative = inhibition ([1]; at 17.2 µM (top of the series)) 3.55% and -12.3% | activity change, negative = inhibition ([1]; at 38 µM (top of the series)) -3.34% [middle of 4 runs] | activity change, negative = inhibition ([2]; at 17.2 µM (top of the series)) -6.44% and -3.44% | activity, negative = inhibition ([3]; at 17.2 µM (top of the series)) -5.65% and -7.18% | activity, negative = inhibition ([3]; at 38 µM (top of the series)) -27.8% and -1.34% and -7.26% | Potency [6] > 46 µM and > 20.6 µM | Potency [7] > 46 µM and > 20.6 µM | Potency [4]

CC1=C(CC(=O)O)c2cc(F)ccc2/C1=C\c1ccc(S(C)(=O)=O)cc1
inactive: activity change, negative = inhibition ([1]; at 38 µM (top of the series)) 11.6% | activity change, negative = inhibition ([2]; at 38 µM (top of the series)) 13.8% | activity, negative = inhibition ([3]; at 38 µM (top of the series)) -25.4% | Potency [4]
active: Potency [5] 12.6 µM

C=Cc1c(C)c2cc3[nH]c(cc4nc(cc5nc(cc1[nH]2)C(C)=C5CCC(=O)O)C(CCC(=O)O)=C4C)c(C)c3C=C
inactive: activity change, negative = inhibition ([1]; at 38 µM (top of the series)) -5.02% | activity change, negative = inhibition ([2]; at 38 µM (top of the series)) 10.7% | Potency [6] > 46 µM | Potency [7] > 46 µM
active: Potency [5] 6.31 µM | Potency [4] 0.398 µM [activator]

C[C@]12CC[C@@H]3c4ccc(O)cc4CC[C@H]3[C@@H]1CCC2=O
inactive: activity change, negative = inhibition ([1]; at 17.2 µM (top of the series)) -1.97% | activity change, negative = inhibition ([2]; at 17.2 µM (top of the series)) -19.8% | activity, negative = inhibition ([3]; at 17.2 µM (top of the series)) -23.3%

O=C(O)CN1C(=O)c2cccc3cccc(c23)C1=O
inactive: Potency [4]

NS(=O)(=O)c1cc2c(cc1C(F)(F)F)NC(Cc1ccccc1)NS2(=O)=O (configuration not stated)
inactive: activity change, negative = inhibition ([1]; at 17.2 µM (top of the series)) -11.1% | activity change, negative = inhibition ([2]; at 17.2 µM (top of the series)) 0.596% | activity, negative = inhibition ([3]; at 17.2 µM (top of the series)) 1.32%
